Screening data deposited in PubChem by National Center for Advancing Translational Sciences (NCATS).
ALDH1A1 inh = inhibitors of human aldehyde dehydrogenase 1A1. P00352. Purified ALDH1A1, NADH fluorescence, propionaldehyde substrate. Potency, µM (series often up to 75.3 µM), for the others: top-dose activity, negative = inhibition, actives largely listed as inhibitors. 7.3% of 220,000 active. AID 1030; active = well fitted inhibition curve with a large enough effect, not every such curve was filed as active; inconclusive = small, poorly fitted or top-dose-only effect, or another doubt; inactive = no such curve, though single readings can be large or run the other way;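 note: plate controls were no enzyme wells and a reference inhibitor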
Target sequence (P00352 whole entry, looked up): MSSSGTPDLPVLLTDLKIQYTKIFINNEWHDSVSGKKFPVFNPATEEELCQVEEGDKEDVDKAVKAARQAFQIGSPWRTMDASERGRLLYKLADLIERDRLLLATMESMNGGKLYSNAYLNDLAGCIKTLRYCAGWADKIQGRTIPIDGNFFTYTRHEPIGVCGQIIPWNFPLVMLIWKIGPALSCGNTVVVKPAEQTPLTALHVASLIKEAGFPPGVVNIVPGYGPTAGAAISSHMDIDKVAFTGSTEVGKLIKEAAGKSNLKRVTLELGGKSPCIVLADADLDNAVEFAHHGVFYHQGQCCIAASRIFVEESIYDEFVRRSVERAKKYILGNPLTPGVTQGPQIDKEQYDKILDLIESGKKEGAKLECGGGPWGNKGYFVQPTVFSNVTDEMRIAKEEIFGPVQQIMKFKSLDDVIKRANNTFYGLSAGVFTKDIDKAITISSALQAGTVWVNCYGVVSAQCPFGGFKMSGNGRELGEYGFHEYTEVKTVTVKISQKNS
Sfp PPTase inh = Sfp phosphopantetheinyl transferase inhibition; Q9F4F7; Biochemical Sfp PPTase activity, qHTS; Potency, µM, without a hit: largest response in the series, negative = inhibition, most hits filed as inhibitors; 3.5% of 310,000 active; AID 1490;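 note: the enzyme is Sfp with the accession as filed and its product quenches rhodamine fluorescence; 0% = enzyme reaction without inhibitor and -100% = no enzyme wells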
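With Hepes-Na pH 7.6 buffer containing 10 mM MgCl2, Sfp (15 nM) modified BHQ-2-YbbR (12.5 uM) using rhodamine-CoA (5 uM). Two reads 30 minutes apart at 525/598 nm yielded each well's rate.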
PLK1 PBD block = PLK1 (human) polo-box domain binding inhibition; Potency, µM, for inactives: max response, negative = inhibition, hits mostly inhibitors; AID 720504; P53350; Plk1 PBD binding of FITC phosphopeptide, fluorescence polarization; 2.8% of 360,000 active; note: series mostly up to about 57 µM; nearly all actives have a fitted effect of over 65% in size
VP16 counter = counter-screen for ROR gamma inhibitors: Gal4-VP16 reporter. Drosophila S2 Gal4-VP16 UAS-luciferase, luminescence, 20 h. Potency, µM (series often up to 53.6 µM), inactives show top-dose activity, negative = inhibition, most hits filed as inhibitors. 3.5% of 310,000 active. AID 2546;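 note: Gal4-VP16 expression switched on by copper sulfate through the metallothionein promoter; nearly all actives have a fitted effect of over 50% in size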
RORgamma inh = inhibitors of mouse ROR gamma transcriptional activity; P51450; Drosophila S2 Gal4-RORgamma UAS-luciferase reporter, 20 h; Potency, µM (doses to about 53.6 µM), without a hit: at the highest dose activity change, negative = inhibition, usual class: inhibitors; 5.4% of 310,000 active; note: nearly all actives have a fitted effect of over 60% in size
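Read-out: Photinus luciferase luminescence; inhibitors lower reporter signal. Insect Schneider cells with Gal4-ROR gamma fusion under metallothionein promoter, UAS reporter; 700 uM final copper sulfate induction, 20 hr, ambient temperature.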
The depositor's hits bear a star; [ ] = another dose, or the depositor's remark. Shown are actives, neighbours in structure and some others; about 12% of the full set was active somewhere. Unless noted, calls come from the whole dose curve; as a rule, active = well fitted curve in the direction sought with a large enough effect; inconclusive = small, poorly fitted or top-dose-only effect, or another doubt; inactive = no such curve, though single readings can be large; an effect the other way counts as inactive or inconclusive. Unless noted, % is set by controls: 0 for no effect and ±100 for the full control effect; potency is the fitted concentration of half-maximal effect.

How did Cc1c(NC(=O)c2cccc(NC(=O)COc3ccc(C#N)cc3)c2)c(=O)n(-c2ccccc2)n1C do in these assays?
PLK1 PBD block: 3.6%

What do the screens show for `CC(C)c1ccc(C(N)=S)cc1`?
ALDH1A1 inh: -13.7%; Sfp PPTase inh: 1.1%; PLK1 PBD block: -7.6%; VP16 counter: 17.8µM*; RORgamma inh: 3.98µM*

How did COc1ccc(C)cc1Nc1n[n+](-c2ccccc2)c(-c2ccc(OC)c(OC)c2OC)s1 do in these assays?
Sfp PPTase inh: -28.4%; PLK1 PBD block: -13.0%; VP16 counter: -14.9%; RORgamma inh: inconclusive

What do the screens show for `CCOC(=O)c1c(C)[nH]c(C)c1C(=O)CSc1nnc(-c2ccncc2)n1Cc1ccccc1`?
ALDH1A1 inh: -1.0%; Sfp PPTase inh: 3.2%; PLK1 PBD block: -0.9%; VP16 counter: -6.3%; RORgamma inh: 9.2%

How did CCOC(=O)N1CCC(NC(=O)C2CCC(Cn3c(=O)[nH]c4ccccc4c3=O)CC2)CC1 (stereo not drawn) do in these assays?
PLK1 PBD block: -5.4%

Results for Cc1cc(=O)[nH]c(SCC(=O)NCc2ccco2)n1 ?
ALDH1A1 inh: -3.7%; Sfp PPTase inh: -6.7%; PLK1 PBD block: inconclusive; VP16 counter: 22.4%; RORgamma inh: 4.2%

Results for O=C(O)c1cccc(N2C(=O)/C(=C/c3ccc(SCc4ccc(Cl)cc4)o3)SC2=S)c1 ?
ALDH1A1 inh: 25.1µM*; Sfp PPTase inh: 39.8µM*; PLK1 PBD block: inconclusive; VP16 counter: -16.1%; RORgamma inh: 25.9%

Results for CCOc1ccc(NC(=O)CN2CCN(C3c4ccccc4-c4ccccc43)CC2)cc1 ?
ALDH1A1 inh: 11.2µM*; Sfp PPTase inh: 17.7%; PLK1 PBD block: -1.9%; VP16 counter: 3.7%; RORgamma inh: inconclusive

Results for COc1ccc(CC(NC(C)=O)C(=O)NC2CCN(c3ncccc3[N+](=O)[O-])CC2)cc1 (stereo not drawn) ?
ALDH1A1 inh: 6.31µM*; Sfp PPTase inh: -3.4%; PLK1 PBD block: -13.7%; VP16 counter: -19.8%; RORgamma inh: 17.4%

How did O=C1c2ccccc2C(=O)N1Cc1nn2c(-c3ccc(Cl)cc3)nnc2s1 do in these assays?
ALDH1A1 inh: 14.1µM*; Sfp PPTase inh: -21.9%; PLK1 PBD block: -6.7%; VP16 counter: -2.7%; RORgamma inh: 13.0%

Results for Cc1ccc(C(C#N)c2ccc(Cl)nn2)cc1 (stereo not drawn) ?
ALDH1A1 inh: 8.91µM*; Sfp PPTase inh: 16.7%; PLK1 PBD block: -16.4%; VP16 counter: 15.1%; RORgamma inh: -4.4%

How did O=C(OC1CCS(=O)(=O)c2sccc21)c1ccccc1 (stereo not drawn) do in these assays?
ALDH1A1 inh: 22.4µM*; Sfp PPTase inh: 5.4%; PLK1 PBD block: -10.1%; VP16 counter: -10.4%; RORgamma inh: 1.9%

What do the screens show for `COCCCn1c(=O)c2ccccc2n2c(=S)[nH]nc12`?
Sfp PPTase inh: 79.4µM*; PLK1 PBD block: -0.1%; VP16 counter: -18.0%; RORgamma inh: inconclusive

What do the screens show for `CCCCC(=O)NC(=S)Nc1cccc(C(=O)O)c1`?
ALDH1A1 inh: -4.2%; Sfp PPTase inh: 19.2%; PLK1 PBD block: -2.0%; VP16 counter: 0.6%; RORgamma inh: -21.9%

How did CCCC(=O)Nc1nnc([C@H]2C[C@H](O)[C@@H](CO)O2)s1 do in these assays?
PLK1 PBD block: -4.1%

Results for C[C@H]1CCCC2(CC[N+](C)(CCC[N+](C)(C)C)CC2)C1 (stereo partly drawn) ?
ALDH1A1 inh: 3.8%[13.5 µM]

How did COc1ccc(N=C2SCC(=O)N2C)cc1 do in these assays?
PLK1 PBD block: -21.6%

How did CCOc1ccccc1NC(=O)Cn1c(=O)sc2ccccc21 do in these assays?
ALDH1A1 inh: 9.1%; Sfp PPTase inh: 14.0%; PLK1 PBD block: -15.5%; VP16 counter: 13.0%; RORgamma inh: 19.9%

What do the screens show for `N#Cc1c(NC(=O)C2CCCO2)sc2c1CCCCCC2` (stereo not drawn)?
ALDH1A1 inh: 14.1µM*; Sfp PPTase inh: -7.2%; PLK1 PBD block: -7.5%; VP16 counter: 28.6%; RORgamma inh: inconclusive

Results for CCN(CC)S(=O)(=O)c1ccc(N/N=C/c2ccc(O)cc2O)nc1 ?
ALDH1A1 inh: 7.3%; Sfp PPTase inh: -11.2%; PLK1 PBD block: -9.1%; VP16 counter: inconclusive; RORgamma inh: 14.1µM*

How did O=C(CN1CCCCC1)Nc1nnc(-c2ccc([N+](=O)[O-])cc2)s1 do in these assays?
ALDH1A1 inh: -1.4%; Sfp PPTase inh: 4.1%; PLK1 PBD block: -23.0%; VP16 counter: -14.8%; RORgamma inh: 10µM*

Results for NS(=O)(=O)c1ccc(CNC(=S)Nc2cc(S(=O)(=O)N3CCOCC3)ccc2Cl)cc1 ?
PLK1 PBD block: -11.9%

How did Cc1cccc(N2CCN(C(=O)c3ccccc3NC(=O)C3=CSCCO3)CC2C)c1 (stereo not drawn) do in these assays?
Sfp PPTase inh: 9.6%; PLK1 PBD block: 23.8µM*; VP16 counter: 2.0%; RORgamma inh: 13.3%

How did Cc1ccc(S(=O)(=O)NC(=O)NC2CCCCC2)cc1 do in these assays?
Sfp PPTase inh: 3.4%; VP16 counter: -1.5%; RORgamma inh: 7.5%

How did CCCCC(=O)NC(c1ccccc1Cl)c1c(O)ccc2ccccc12 (stereo not drawn) do in these assays?
ALDH1A1 inh: 11.9%; Sfp PPTase inh: 3.6%; PLK1 PBD block: -1.6%; VP16 counter: -14.3%; RORgamma inh: inconclusive

What do the screens show for `Cc1ccccc1C(=O)NNC1CC(=O)N(c2ccc3c(c2)OCCO3)C1=O` (stereo not drawn)?
ALDH1A1 inh: -5.3%; Sfp PPTase inh: 16.7%; PLK1 PBD block: -7.9%; VP16 counter: 4.4%; RORgamma inh: 3.9%

Results for O=C(CCN1C(=O)/C(=C/c2ccc(Cl)cc2)SC1=S)Nc1cccc(C(=O)O)c1 ?
Sfp PPTase inh: -1.2%; PLK1 PBD block: inconclusive; VP16 counter: 6.5%; RORgamma inh: 20.5%

How did Oc1ccccc1-c1nnc(COc2ccccc2)o1 do in these assays?
ALDH1A1 inh: -6.1%; Sfp PPTase inh: 4.0%; PLK1 PBD block: -10.5%; VP16 counter: inconclusive; RORgamma inh: 10µM*

How did Cc1ccc(C2CC(c3cccc(Br)c3)Nc3nnnn32)cc1 (stereo not drawn) do in these assays?
ALDH1A1 inh: 17.8µM*; Sfp PPTase inh: -5.8%; PLK1 PBD block: -8.6%; VP16 counter: -9.5%[0.365 µM]; RORgamma inh: -8.3%

Results for Cc1ccc(-n2c(C)cc(/C=N/NC(=O)c3ccncc3)c2C)cc1C ?
ALDH1A1 inh: inconclusive; Sfp PPTase inh: 6.3%; PLK1 PBD block: -4.3%; VP16 counter: inconclusive; RORgamma inh: 3.98µM*

What do the screens show for `O=C(O)CSCCc1ccccc1`?
ALDH1A1 inh: 11.6%[13.5 µM]

Results for Cc1ccc(-n2c(-c3cn(C)nc3C)n[nH]c2=S)cc1 ?
ALDH1A1 inh: -6.2%; Sfp PPTase inh: -13.0%; VP16 counter: -7.3%; RORgamma inh: 10µM*

How did Nc1ccccc1C(=O)/C=C/c1ccccc1 do in these assays?
ALDH1A1 inh: 8.0%; Sfp PPTase inh: -4.7%; VP16 counter: 20.4%; RORgamma inh: 29.2%

What do the screens show for `OC[C@H]1O[C@@H](O[C@@H]2[C@@H](CO)O[C@](O)(CO)[C@H]2O)[C@H](O)[C@@H](O)[C@H]1O`?
ALDH1A1 inh: 8.0%; Sfp PPTase inh: 16.0%; VP16 counter: -19.8%; RORgamma inh: 5.8%
